Source: ChEMBL document CHEMBL1157539, “Thousands of chemical starting points for antimalarial lead identification” (Nature, 2010)

Assays:
Format in all cases: functional
Plasmodium falciparum [1] = assay: GSK_TCMDC: Inhibition of Plasmodium falciparum 3D7 in whole red blood cells, using parasite LDH activity as an index of growth. Test compounds present at 2uM
Plasmodium falciparum [2] = assay: GSK_TCMDC: Inhibition of Plasmodium falciparum Dd2 in whole red blood cells, using parasite LDH activity as an index of growth. Test compounds present at 2uM
HepG2 = assay: GSK_TCMDC: Percent inhibition of human HepG2 cell line. Test compounds present at 10uM.

Br.CCc1c(CCNCCCCCCNCCc2ccc(Br)cc2)ccc(O)c1O
Inhibition (Plasmodium falciparum [1]): 95% | Inhibition (Plasmodium falciparum [2]): 1% | Inhibition (HepG2): 11%

Cc1cc(=NN=CC=Cc2ccccc2)c2ccc(F)cc2[nH]1
Inhibition (Plasmodium falciparum [1]): 100% | Inhibition (Plasmodium falciparum [2]): 30% | Inhibition (HepG2): 14%

C(=Cc1nc2ccccc2s1)c1ccc2c(c1)OCCO2.Cl
Inhibition (Plasmodium falciparum [1]): 98% | Inhibition (Plasmodium falciparum [2]): 96% | Inhibition (HepG2): 13%

CCOc1cc(C=NNc2nc(C)cc(-n3nc(C)cc3C)n2)ccc1O
Inhibition (Plasmodium falciparum [1]): 93% | Inhibition (Plasmodium falciparum [2]): 52% | Inhibition (HepG2): 46%

CC1(C)N=C(NC(=O)c2cc([N+](=O)[O-])cc([N+](=O)[O-])c2)N=C(N)N1OCc1cccc2ccccc12
Inhibition (Plasmodium falciparum [1]): 94% | Inhibition (Plasmodium falciparum [2]): 20% | Inhibition (HepG2): 66%

CC(C)CN1CCCN(Cc2cccc(NC(=O)c3cc4ccccc4s3)c2)CC1.O=C(O)C(F)(F)F
Inhibition (Plasmodium falciparum [1]): 87% | Inhibition (Plasmodium falciparum [2]): 6% | Inhibition (HepG2): 5%

O=C(NC(c1ccccc1)c1ccccc1)C(c1cc2ccccc2o1)N1CCN(C(c2ccccc2)c2ccccc2)CC1 (stereo not drawn)
Inhibition (Plasmodium falciparum [1]): 95% | Inhibition (Plasmodium falciparum [2]): 78% | Inhibition (HepG2): 0%

CC1CCN(CCNC(=O)c2ccc3c(=O)n(Cc4ccc(Cl)cc4)c(=S)[nH]c3c2)CC1
Inhibition (Plasmodium falciparum [1]): 100% | Inhibition (Plasmodium falciparum [2]): 75% | Inhibition (HepG2): 6%

O=C(Nc1ccc(-c2nc3ccccc3[nH]2)cc1)c1cccc(S(=O)(=O)N2CCOCC2)c1
Inhibition (Plasmodium falciparum [1]): 89% | Inhibition (Plasmodium falciparum [2]): 43% | Inhibition (HepG2): 6%

O=C(/C=C/c1ccc(Cl)c(Cl)c1)NCCCCCN1CCC(C(=O)Nc2ccc3c(c2)OCO3)CC1
Inhibition (Plasmodium falciparum [1]): 92% | Inhibition (Plasmodium falciparum [2]): 0% | Inhibition (HepG2): 18%

CN1CCN(Cc2cccc(-c3ccc4c(Nc5ccc(Oc6ccccc6)cc5)ccnc4c3)c2)CC1
Inhibition (Plasmodium falciparum [1]): 100% | Inhibition (Plasmodium falciparum [2]): 100% | Inhibition (HepG2): 41%
